Measured values published in PubChem BioAssay (EPA / NIEHS).
“And” between values parts separate entries of the source, which are not always exact repeats. Equal entries are not always repeated. Records with an inconclusive call do not appear. A structure can be active in one record and inactive in another. The source made the active and inactive calls. The calls were made as follows, unless noted: active = hit-call score of the fitted dose curve at least 0.9, where 1 is the maximum; inactive = score below 0.9.

How the values were obtained:
[1] = ATG_TAL_CIS: Attagene CIS-FACTORIAL HepG2 Assay for human TAL Basal Promoter (AID 2282966); settings: HepG2 Attagene cis-factorial TAL promoter reporter; actives raise or lower the signal;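 also: background control endpoint measuring basal TAL promoter reporter mRNA not a specific factor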
Outline: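 HepG2, transient MRTU transfection, 24 h compound exposure; RNA → oligo(dT) RT → PCR → 6-FAM primer extension → HpaI digest → CE fluorescence. Bidirectional curve fit vs DMSO. Background-control readout.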

[2] = ATG_VDRE_CIS: Attagene CIS-FACTORIAL HepG2 Assay for human Vitamin D Receptor Element (VDRE) (AID 2282968); settings: HepG2 VDRE cis-reporter transcription, actives raise or lower the signal
Outline: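 Transient MRTU transfection of HepG2, 24 h compound exposure. Readout: reporter transcripts via RT-PCR and capillary electrophoresis, fluorescence. Bidirectional fit vs DMSO.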

[3] = biological target: Estrogen receptor (Homo sapiens) (UniProt P03372); test: ATG_ERa_TRANS: Attagene TRANS-FACTORIAL HepG2 Assay for human Estrogen Receptor alpha (ERa) (AID 2282970; active = hit-call score of the fitted dose curve at least 0.9, where 1 is the maximum); settings: HepG2 Attagene TRANS ERa GAL4 reporter, mRNA
Outline: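 Reporter mRNA induction after 24 hours, detected by fluorescent RT-PCR and capillary electrophoresis, gives the read-out. Cells are HepG2 transiently transfected with GAL4-UAS reporter transcription units responding to chimeric NR-Gal4. Activity is taken as gain of signal over DMSO baseline.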

[4] = biological target: X-box-binding protein 1 (Homo sapiens) (UniProt P17861); test: ATG_Xbp1_CIS: Attagene CIS-FACTORIAL HepG2 Assay for human X-box Binding Protein 1 (XBP1) (AID 2282972); settings: HepG2 XBP1 cis-element reporter, Attagene multiplex; actives raise or lower the signal
Outline: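 Changes in reporter transcript abundance, read by RT-PCR and capillary electrophoresis, reflect endogenous transcription factor activity. Transfected HepG2 cells received compound for 24 hours; DMSO defined baseline for bidirectional analysis.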

[5] = ATG_M_19_TRANS: Attagene TRANS-FACTORIAL HepG2 Assay for M19 Transcription Factor (Internal Marker) (AID 2282974; active = hit-call score of the fitted dose curve at least 0.9, where 1 is the maximum); settings: HepG2 Attagene TRANS-FACTORIAL M19 internal marker reporter
Outline: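 Measured here: internal-marker reporter transcript from HepG2 cells transfected with MRTUs, harvested at 24 h. cDNA PCR products were 6-FAM labelled by primer extension, cut with HpaI for 2 h at 37 C, and resolved by CE.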

[6] = ATG_GAL4_TRANS: Attagene TRANS-FACTORIAL HepG2 Assay for GAL4 (Internal Marker) (AID 2282976; active = hit-call score of the fitted dose curve at least 0.9, where 1 is the maximum); settings: HepG2 Attagene TRANS GAL4 internal marker reporter
Outline: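 RT-PCR/capillary electrophoresis readout of reporter mRNA. HepG2, transient MRTU transfection (GAL4-UAS reporters), 24 h compound exposure. Background-control endpoint, positive direction vs DMSO baseline.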

[7] = biological target: Transcriptional activator Myb (Homo sapiens) (UniProt P10242); test: ATG_Myb_CIS: Attagene CIS-FACTORIAL HepG2 Assay for human Myeloblastosis (Myb) Proto-Oncogene Transcription Factor (AID 2282986); settings: HepG2 Attagene CIS-FACTORIAL Myb reporter transcription; actives raise or lower the signal
Outline: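 Fluorescence signals from capillary electrophoresis of RT-PCR-amplified reporter cDNA give the read-out. Cells: HepG2 transfected with multiple cis-regulated reporter units. Exposure lasts 24 hours; DMSO defines baseline for gain or loss of signal.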

[8] = biological target: Nuclear respiratory factor 1 (Homo sapiens) (UniProt Q16656); test: ATG_NRF1_CIS: Attagene CIS-FACTORIAL HepG2 Assay for human Nuclear Respiratory Factor 1 (NRF1) Orphan Gene (AID 2282987); settings: HepG2 NRF1 cis-element reporter, Attagene multiplex; actives raise or lower the signal
Outline: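 Transcriptional reporter readout, one component of a 52-endpoint multiplexed HepG2 panel. Exposure 24 h; mRNA detected via RT-PCR and fluorescent capillary electrophoresis; fitting in both directions against DMSO.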

[9] = ATG_NFI_CIS: Attagene CIS-FACTORIAL HepG2 Assay for human Nuclear Factor I (NFI) (AID 2282989); settings: HepG2 cis-regulatory reporter, NFI response element transcription; actives raise or lower the signal
Outline: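 Cells: human liver HepG2, transiently transfected with promoter-regulated reporter transcription units. Exposure 24 h. Detection: fluorescent RT-PCR products separated by capillary electrophoresis, normalised to DMSO negative control.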

[10] = biological target: Nuclear receptor subfamily 1 group I member 3 (Homo sapiens) (UniProt Q14994); test: ATG_CAR_TRANS: Attagene TRANS-FACTORIAL HepG2 Assay for human Constitutive Androstane Receptor (CAR) (AID 2282969; active = hit-call score of the fitted dose curve at least 0.9, where 1 is the maximum;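 also: activators raise reporter mRNA above DMSO so AC50 marks induction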); settings: HepG2 Attagene TRANS-FACTORIAL CAR reporter
Outline: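 Transiently transfected HepG2, multiplex TRANS reporters (CAR-Gal4 chimera driving GAL4-UAS reporter). 24 h dosing. Readout: reporter transcript by RT-PCR + capillary electrophoresis, fluorescence intensity; positive direction vs DMSO.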

[11] = biological target: Androgen receptor (Homo sapiens) (UniProt P10275); test: ATG_AR_TRANS: Attagene TRANS-FACTORIAL HepG2 Assay for human Androgen Receptor (AR) (AID 2282973; active = hit-call score of the fitted dose curve at least 0.9, where 1 is the maximum); settings: HepG2 Attagene TRANS-FACTORIAL AR reporter transcription
Outline: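 Readout is reporter transcript abundance, quantified by fluorescent RT-PCR products separated on capillary electrophoresis. Human HepG2 liver cells carried transiently transfected NR-Gal4 chimera plus GAL4-UAS reporter constructs and were dosed for 24 h; activity scored upward versus DMSO.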

[12] = ATG_M_06_TRANS: Attagene TRANS-FACTORIAL HepG2 Assay for M06 Transcription Factor (Internal Marker) (AID 2282983; active = hit-call score of the fitted dose curve at least 0.9, where 1 is the maximum); settings: HepG2 Attagene TRANS M06 internal marker reporter
Outline: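 Read-out: fluorescent reporter cDNA fragments resolved by capillary electrophoresis after RT-PCR and HpaI cut. Source cells were HepG2 carrying transfected multi-reporter GAL4 constructs, dosed 24 h. Increase over DMSO control analysed.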

[13] = biological target: Glucocorticoid receptor (Homo sapiens) (UniProt P04150); test: ATG_GR_TRANS: Attagene TRANS-FACTORIAL HepG2 Assay for human Glucocorticoid Receptor (GR) (AID 2282978; active = hit-call score of the fitted dose curve at least 0.9, where 1 is the maximum;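 also: activators score as hits since higher reporter transcript over DMSO is fitted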); settings: HepG2 Attagene TRANS GR reporter, mRNA transcription
Outline: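 Measurement of GAL4-UAS-driven reporter mRNA in human HepG2 liver cells 24 h post-dosing, using RT-PCR with fluorescent labelling and capillary electrophoresis; the transfected constructs report exogenous NR-GAL4 chimera activity, fitted upward against DMSO.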

[14] = biological target: Bile acid receptor (Homo sapiens) (UniProt Q96RI1); test: ATG_FXR_TRANS: Attagene TRANS-FACTORIAL HepG2 Assay for Farnesoid X Receptor (FXR) (AID 2282979; active = hit-call score of the fitted dose curve at least 0.9, where 1 is the maximum;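 also: hits raise reporter mRNA above DMSO so AC50 marks FXR activation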); settings: HepG2 Attagene TRANS FXR-GAL4 reporter transcription
Outline: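 Read-out: fluorescent reporter transcripts quantified by capillary electrophoresis after RT-PCR of total RNA. Source cells were HepG2 transiently carrying chimeric NR-GAL4 plus GAL4-UAS reporter units, dosed 24 h. Activity fitted upward relative to DMSO baseline.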

[15] = ATG_M_32_TRANS: Attagene TRANS-FACTORIAL HepG2 Assay for M32 Transcription Factor (Internal Marker) (AID 2282984; active = hit-call score of the fitted dose curve at least 0.9, where 1 is the maximum;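 also: transcript level of a background control reporter unit measured by RT-PCR and capillary electrophoresis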); settings: HepG2 Attagene TRANS M32 internal marker reporter
Outline: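 Read-out: fluorescent reporter cDNA fragments resolved by capillary electrophoresis after RT-PCR of total RNA. Transfected HepG2 cells were exposed to chemical for 24 h. Activity scored in the positive direction relative to DMSO.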

[16] = biological target: Oxysterols receptor LXR-beta (Homo sapiens) (UniProt P55055); test: ATG_LXRb_TRANS: Attagene TRANS-FACTORIAL HepG2 Assay for human Liver X Receptor beta (LXRb) (AID 2282981; active = hit-call score of the fitted dose curve at least 0.9, where 1 is the maximum); settings: HepG2 Attagene TRANS GAL4-LXRb reporter, mRNA
Outline: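 Readout: fluorescent reporter mRNA fragments resolved by capillary electrophoresis after RT-PCR. System: transiently transfected human HepG2, exogenous LXRb-Gal4 chimera driving GAL4-UAS reporter, 24 h dosing. Activity fitted upward against DMSO baseline.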

[17] = biological target: Hepatocyte nuclear factor 4-alpha (Homo sapiens) (UniProt P41235); test: ATG_HNF4a_TRANS: Attagene TRANS-FACTORIAL HepG2 Assay for human Hepatocyte Nuclear Factor 4 alpha (HNF4a) (AID 2282982; active = hit-call score of the fitted dose curve at least 0.9, where 1 is the maximum); settings: HepG2 HNF4a transactivation reporter, mRNA readout
Outline: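 Transient MRTU transfection of HepG2, 24 h dosing. Readout: reporter mRNA via RT-PCR + capillary electrophoresis, fluorescence; activity fit upward relative to DMSO control.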

Measured: AC50

Transcriptional activator Myb (Homo sapiens), sequence (P10242 whole entry, looked up): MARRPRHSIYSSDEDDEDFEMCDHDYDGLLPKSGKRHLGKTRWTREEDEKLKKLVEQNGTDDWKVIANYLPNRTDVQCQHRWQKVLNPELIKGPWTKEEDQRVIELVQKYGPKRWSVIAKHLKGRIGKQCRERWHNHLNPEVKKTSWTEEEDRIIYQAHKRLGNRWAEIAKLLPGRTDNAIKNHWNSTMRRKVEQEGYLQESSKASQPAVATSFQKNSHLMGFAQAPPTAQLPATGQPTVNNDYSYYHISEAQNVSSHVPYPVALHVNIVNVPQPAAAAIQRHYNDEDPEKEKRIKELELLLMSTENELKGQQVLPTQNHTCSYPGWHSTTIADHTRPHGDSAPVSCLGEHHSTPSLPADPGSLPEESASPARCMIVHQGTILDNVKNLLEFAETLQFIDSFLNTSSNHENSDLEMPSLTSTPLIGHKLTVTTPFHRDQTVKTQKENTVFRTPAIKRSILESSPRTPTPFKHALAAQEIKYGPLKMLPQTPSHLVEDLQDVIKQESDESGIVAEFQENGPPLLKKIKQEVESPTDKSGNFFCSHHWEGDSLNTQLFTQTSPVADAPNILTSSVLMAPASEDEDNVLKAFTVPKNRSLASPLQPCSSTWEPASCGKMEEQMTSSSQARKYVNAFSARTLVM
Bile acid receptor (Homo sapiens), sequence (Q96RI1 whole entry, looked up, the tested form may be a part): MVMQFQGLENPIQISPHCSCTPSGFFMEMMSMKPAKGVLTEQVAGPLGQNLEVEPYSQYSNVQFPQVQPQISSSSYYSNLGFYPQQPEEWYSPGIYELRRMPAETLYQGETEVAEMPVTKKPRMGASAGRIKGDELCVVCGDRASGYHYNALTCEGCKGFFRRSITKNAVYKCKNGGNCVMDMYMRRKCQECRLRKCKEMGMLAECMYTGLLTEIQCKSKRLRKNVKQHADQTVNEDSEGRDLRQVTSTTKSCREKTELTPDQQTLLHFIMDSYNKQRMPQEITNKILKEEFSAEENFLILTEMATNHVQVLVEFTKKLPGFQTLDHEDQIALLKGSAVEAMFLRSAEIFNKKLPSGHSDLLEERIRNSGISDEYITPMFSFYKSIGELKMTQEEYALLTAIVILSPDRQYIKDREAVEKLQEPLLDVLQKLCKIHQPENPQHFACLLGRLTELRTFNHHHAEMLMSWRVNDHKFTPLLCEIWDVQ
Estrogen receptor (Homo sapiens), sequence (P03372 whole entry, looked up, the tested form may be a part): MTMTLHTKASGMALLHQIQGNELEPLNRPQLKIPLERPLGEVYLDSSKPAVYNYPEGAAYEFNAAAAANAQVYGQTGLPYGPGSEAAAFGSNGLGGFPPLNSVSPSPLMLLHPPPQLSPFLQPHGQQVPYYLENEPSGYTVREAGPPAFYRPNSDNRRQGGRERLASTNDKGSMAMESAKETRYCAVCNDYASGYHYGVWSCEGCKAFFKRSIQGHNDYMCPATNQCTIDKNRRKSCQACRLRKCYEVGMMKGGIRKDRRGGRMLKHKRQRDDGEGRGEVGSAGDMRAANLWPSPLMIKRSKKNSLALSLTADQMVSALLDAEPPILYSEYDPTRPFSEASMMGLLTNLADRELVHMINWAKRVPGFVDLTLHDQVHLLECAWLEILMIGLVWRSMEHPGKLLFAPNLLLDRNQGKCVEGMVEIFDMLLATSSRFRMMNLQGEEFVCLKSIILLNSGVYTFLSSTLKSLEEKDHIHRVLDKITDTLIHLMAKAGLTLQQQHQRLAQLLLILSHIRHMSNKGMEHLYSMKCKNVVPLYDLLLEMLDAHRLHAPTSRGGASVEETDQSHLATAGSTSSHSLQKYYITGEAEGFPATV
Nuclear receptor subfamily 1 group I member 3 (Homo sapiens), sequence (Q14994 whole entry, looked up, the tested form may be a part): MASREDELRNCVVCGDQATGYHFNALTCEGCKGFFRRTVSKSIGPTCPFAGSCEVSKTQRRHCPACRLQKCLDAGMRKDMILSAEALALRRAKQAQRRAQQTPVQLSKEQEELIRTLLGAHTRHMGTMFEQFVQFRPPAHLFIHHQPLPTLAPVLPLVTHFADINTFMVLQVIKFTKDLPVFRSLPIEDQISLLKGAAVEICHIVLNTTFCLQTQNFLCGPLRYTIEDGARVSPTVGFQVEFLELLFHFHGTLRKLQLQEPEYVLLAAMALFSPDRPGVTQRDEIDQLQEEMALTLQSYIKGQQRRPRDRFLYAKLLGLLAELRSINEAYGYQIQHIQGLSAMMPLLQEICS
Nuclear respiratory factor 1 (Homo sapiens), sequence (Q16656 whole entry, looked up): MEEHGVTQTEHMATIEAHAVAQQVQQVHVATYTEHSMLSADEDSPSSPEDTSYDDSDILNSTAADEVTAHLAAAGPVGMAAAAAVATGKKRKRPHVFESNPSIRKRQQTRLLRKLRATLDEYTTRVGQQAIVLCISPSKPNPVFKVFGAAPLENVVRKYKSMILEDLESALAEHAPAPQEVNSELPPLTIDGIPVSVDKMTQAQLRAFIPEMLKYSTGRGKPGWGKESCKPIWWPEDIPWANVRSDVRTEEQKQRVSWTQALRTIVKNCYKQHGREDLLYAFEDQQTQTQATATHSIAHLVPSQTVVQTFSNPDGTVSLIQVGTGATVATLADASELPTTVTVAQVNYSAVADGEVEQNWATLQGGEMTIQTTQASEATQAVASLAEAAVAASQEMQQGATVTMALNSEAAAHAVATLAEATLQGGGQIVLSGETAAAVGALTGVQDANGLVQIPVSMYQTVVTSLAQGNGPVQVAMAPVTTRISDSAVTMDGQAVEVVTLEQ
Hepatocyte nuclear factor 4-alpha (Homo sapiens), sequence (P41235 whole entry, looked up): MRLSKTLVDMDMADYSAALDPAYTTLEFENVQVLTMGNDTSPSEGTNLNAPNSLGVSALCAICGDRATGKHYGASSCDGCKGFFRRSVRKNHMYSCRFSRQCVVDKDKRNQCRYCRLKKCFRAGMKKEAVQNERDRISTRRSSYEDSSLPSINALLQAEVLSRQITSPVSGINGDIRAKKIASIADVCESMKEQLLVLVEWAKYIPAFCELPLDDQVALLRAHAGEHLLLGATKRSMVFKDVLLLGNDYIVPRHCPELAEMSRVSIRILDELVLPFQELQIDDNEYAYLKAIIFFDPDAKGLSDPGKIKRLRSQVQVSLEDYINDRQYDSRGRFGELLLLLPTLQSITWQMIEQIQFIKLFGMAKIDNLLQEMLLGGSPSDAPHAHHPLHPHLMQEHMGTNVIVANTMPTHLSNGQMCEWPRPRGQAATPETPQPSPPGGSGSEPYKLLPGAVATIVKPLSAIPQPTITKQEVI
Androgen receptor (Homo sapiens), sequence (P10275 whole entry, looked up, the tested form may be a part): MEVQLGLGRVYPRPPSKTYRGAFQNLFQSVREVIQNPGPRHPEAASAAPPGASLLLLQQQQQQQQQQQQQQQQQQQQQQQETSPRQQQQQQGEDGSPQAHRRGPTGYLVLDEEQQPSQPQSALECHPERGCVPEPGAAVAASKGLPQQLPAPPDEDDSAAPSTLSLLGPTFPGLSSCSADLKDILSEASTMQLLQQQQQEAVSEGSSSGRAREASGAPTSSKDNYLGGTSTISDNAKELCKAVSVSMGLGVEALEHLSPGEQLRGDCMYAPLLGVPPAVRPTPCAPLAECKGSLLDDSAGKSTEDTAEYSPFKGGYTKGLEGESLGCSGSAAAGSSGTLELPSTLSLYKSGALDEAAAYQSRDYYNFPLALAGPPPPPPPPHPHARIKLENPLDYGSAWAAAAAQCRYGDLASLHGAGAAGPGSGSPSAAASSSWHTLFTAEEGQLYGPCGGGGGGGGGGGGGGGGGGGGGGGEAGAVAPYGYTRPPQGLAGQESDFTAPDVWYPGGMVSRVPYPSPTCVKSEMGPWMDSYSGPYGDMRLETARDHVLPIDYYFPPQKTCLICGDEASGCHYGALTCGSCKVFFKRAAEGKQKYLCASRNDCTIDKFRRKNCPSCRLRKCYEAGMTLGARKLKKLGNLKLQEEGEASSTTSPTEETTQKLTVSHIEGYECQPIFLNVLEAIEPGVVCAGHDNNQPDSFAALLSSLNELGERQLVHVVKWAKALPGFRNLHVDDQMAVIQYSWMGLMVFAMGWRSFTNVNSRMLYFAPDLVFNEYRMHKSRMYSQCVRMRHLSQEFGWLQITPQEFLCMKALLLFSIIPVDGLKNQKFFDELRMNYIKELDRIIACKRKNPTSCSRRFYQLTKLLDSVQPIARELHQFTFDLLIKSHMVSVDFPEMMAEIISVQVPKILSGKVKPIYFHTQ
X-box-binding protein 1 (Homo sapiens), sequence (P17861 whole entry, looked up): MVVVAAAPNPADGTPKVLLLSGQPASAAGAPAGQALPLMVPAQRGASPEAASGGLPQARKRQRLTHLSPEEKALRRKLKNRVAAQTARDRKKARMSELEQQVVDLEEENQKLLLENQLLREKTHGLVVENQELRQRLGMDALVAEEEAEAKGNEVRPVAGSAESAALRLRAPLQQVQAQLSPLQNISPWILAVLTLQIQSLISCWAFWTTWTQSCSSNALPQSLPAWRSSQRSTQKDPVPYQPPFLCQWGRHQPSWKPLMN
Glucocorticoid receptor (Homo sapiens), sequence (P04150 whole entry, looked up, the tested form may be a part): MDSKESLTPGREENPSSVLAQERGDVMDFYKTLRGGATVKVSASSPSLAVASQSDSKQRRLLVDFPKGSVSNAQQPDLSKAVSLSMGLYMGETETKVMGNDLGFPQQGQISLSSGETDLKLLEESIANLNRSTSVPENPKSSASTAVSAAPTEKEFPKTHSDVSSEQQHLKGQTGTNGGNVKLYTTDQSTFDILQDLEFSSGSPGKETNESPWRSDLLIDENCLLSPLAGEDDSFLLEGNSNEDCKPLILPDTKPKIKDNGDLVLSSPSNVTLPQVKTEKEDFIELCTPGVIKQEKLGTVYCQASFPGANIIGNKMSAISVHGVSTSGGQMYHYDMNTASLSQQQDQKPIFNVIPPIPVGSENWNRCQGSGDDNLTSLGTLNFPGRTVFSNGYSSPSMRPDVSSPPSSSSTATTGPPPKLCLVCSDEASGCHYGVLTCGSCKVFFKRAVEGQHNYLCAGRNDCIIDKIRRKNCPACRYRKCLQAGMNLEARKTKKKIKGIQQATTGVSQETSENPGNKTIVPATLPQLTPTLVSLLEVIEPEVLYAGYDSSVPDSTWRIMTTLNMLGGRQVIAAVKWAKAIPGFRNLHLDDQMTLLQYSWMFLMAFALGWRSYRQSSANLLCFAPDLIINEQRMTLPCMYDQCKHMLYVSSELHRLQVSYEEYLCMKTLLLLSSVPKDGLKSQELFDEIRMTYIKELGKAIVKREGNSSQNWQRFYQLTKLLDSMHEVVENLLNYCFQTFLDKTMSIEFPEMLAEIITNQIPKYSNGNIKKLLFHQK

N#Cc1ccc(N(CC(N)=O)CC(F)(F)F)cc1C(F)(F)F
inactive: [1] | [2] | [3] | [4] | [5] | [6] | [7] | [8] | [9]

O=C(NC(=O)c1c(F)cccc1F)Nc1cc(Cl)c(OC(F)(F)C(F)F)c(Cl)c1
not listed: [2] | [5] | [13] | [14] | [15] | [16] | [17]
inactive: all other assays above

COc1ccc(O)c(C(C)(C)C)c1
active: [2] 58.7 µM | [3] 31.5 µM | [4] 100 µM
not listed: [5] | [6] | [11] | [16] | [17]
inactive: all other assays above

c1cc2ccc3cccc4ccc(c1)c2c34
not listed: [13] | [14]
inactive: all other assays above

Oc1ccc(Cl)cc1Cl
active: [3] 64 µM
not listed: [5] | [6] | [10] | [11] | [13]
inactive: all other assays above

CCOC(=O)C(O)(c1ccc(Cl)cc1)c1ccc(Cl)cc1
active: [2] 11.1 µM
not listed: [14] | [16] | [17]
inactive: all other assays above

Cc1cccc(C)c1N
not listed: [2] | [3] | [5] | [10] | [11] | [15] | [16]
inactive: all other assays above

CC1=C2C[C@H]3[C@@H](CC=C4C[C@@H](O)CC[C@@]43C)[C@@H]2CC[C@]12O[C@@H]1C[C@H](C)CN[C@H]1[C@H]2C
not listed: [5] | [10] | [11] | [16] | [17]
inactive: all other assays above

C=CC(=O)NCNC(=O)C=C
inactive: [1] | [2] | [4] | [11] | [16] | [12] | [7] | [8] | [9]

C=CC(N)=O
active: [2] 100 µM
not listed: [3] | [5] | [10] | [11] | [13] | [14]
inactive: all other assays above

Cc1cc(-c2ccc(N)c(C)c2)ccc1N
active: [3] 8.74 µM and 6.68 µM
not listed: [11] | [13] | [14]
inactive: all other assays above

ClC1=C(Cl)[C@]2(Cl)[C@@H]3[C@@H](Cl)[C@H]4O[C@H]4[C@@H]3C1(Cl)C2(Cl)Cl
inactive: [1] | [2] | [3] | [13] | [16] | [12] | [7]
active: [4] 36.5 µM | [8] 150 µM | [9] 65.1 µM

Cc1ccccc1[N+](=O)[O-]
not listed: [3] | [5] | [11] | [13] | [14] | [16] | [17]
inactive: all other assays above

Cc1cccc([N+](=O)[O-])c1
inactive: [1] | [2] | [3] | [4] | [12] | [7] | [8] | [9]

C[C@]12CCC(=O)C=C1CC[C@@H]1[C@@H]2CC[C@]2(C)C(=O)CC[C@@H]12
active: [3] 65.1 nM and 9.14 nM and 9.25 nM
not listed: [2] | [5] | [10] | [11] | [13]
inactive: all other assays above

O=NN(c1ccccc1)c1ccccc1
inactive: [1] | [4] | [14] | [12] | [7] | [8] | [9]
active: [3] 23.6 µM

Clc1ccc(Cl)cc1
not listed: [11] | [14]
inactive: all other assays above
